LMP1 NFkB inh: reduces LMP1-driven NF-kappaB luciferase signal | inhibition, % at 12.5 µM | LMP1-induced NF-kappaB luciferase reporter cells, luminescence | 350,000 compounds, 0.69% hits | AID 504558; in the data active = inhibition above about 41%; inconclusive = no clear call, values can overlap the other calls
LGR2 inh: blocks bursicon-induced cAMP signaling via Drosophila LGR2; HEK293 LGR2, CRE-luciferase, bursicon-stimulated, 4 h; inhibition, % at 9.99 µM; 380,000 compounds, 0.35% hits; AID 720647;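 active = drop in luminescence signal, shown as inhibition above about 50% in the replicate tests, limit read from the data, passing the limit was not always enough; inconclusive = probably only some replicates passing the limit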;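 also: agonist challenge used bursicon conditioned medium at about half maximal strength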
TWEAK Fn14 block: inhibitors of TWEAK-Fn14 interaction signaling; TWEAK-stimulated Fn14 reporter cells, luciferase luminescence, 8 h; inhibition, % at 10 µM; 360,000 compounds, 2% hits; in the data active = inhibition above about 50%
EWS-Fli block: blocks EWS/Fli oncoprotein-driven transcription | A673 NR0B1-luciferase reporter, viability-normalised | inhibition, % at 12.6 µM | 350,000 compounds, 0.67% hits;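 active = mean inhibition of at least 50% after viability correction, with every replicate also passing that limit; inconclusive = mean reaches 50% but only one of two replicates passes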;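 also: firefly luciferase signal divided by Alamar Blue viability fluorescence both relative to DMSO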
TROY NFkB inh: blocks TROY-dependent signaling in reporter cells; inhibition, % at 10 µM; 360,000 compounds, 0.98% hits; AID 1347056; Q293 LMP1-TROYcd NF-kB luciferase reporter, 4 h;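 active = compounds whose plate-normalised and pattern-corrected inhibition of the luciferase reporter signal at the single screening dose is 50% or more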
Hits are given with their value; - = inactive; ? = inconclusive; . = not tested or not shown. Most compounds without a hit are left out; they make up all but 2.6% or so of the library.

SMILES	LMP1 NFkB inh	LGR2 inh	TWEAK Fn14 block	EWS-Fli block	TROY NFkB inh
CN(C)C(=O)c1cccc(-c2ccc3c(c2)[C@H]2[C@H](CCN2C(=O)C2CC2)[C@H](CO)N3)c1	.	-	.	-	.
C[C@H](CO)N1C[C@H](C)[C@@H](CN(C)Cc2ccncc2)Oc2c(NC(=O)c3cnccn3)cccc2C1=O	.	-	.	-	.
COC(=O)[C@@H]1Cc2c([nH]c3ccccc23)C(C)(C)N1C(=O)CCl	-	-	-	57.9	-
Cc1nc(Nc2ccc(S(=O)(=O)N3CCCCC3C)cc2)c2nnn(Cc3ccccc3)c2n1 (stereo not drawn)	-	-	66.0	-	-
COc1ccc(Cn2c(O)c(C=Nc3ccccc3C(=O)O)c3ccccc3c2=O)cc1	44	-	-	-	52
COc1ccc2nc(NC(=O)C3CCCN(S(=O)(=O)c4cccs4)C3)sc2c1 (stereo not drawn)	-	.	-	.	-
COc1ccc(S(=O)(=O)N(C)C[C@H]2Oc3ccc(NS(=O)(=O)c4ccc(F)cc4)cc3CC(=O)N([C@@H](C)CO)C[C@@H]2C)cc1	.	-	.	-	.
Fc1cccc(Cc2c(-c3ccco3)nc3ccc(Br)cn23)c1	.	-	-	-	-
COc1ccc(/C=C2\SC(N3CCCCC3)=NC2=O)cc1	-	-	-	-	-
O=C(O)c1cc2c(s1)-c1ccccc1CC2	-	-	-	.	-
CCc1ccc(NC(=O)c2noc3c2CCC3)cc1	-	.	73	.	-
CC(=O)c1cccc(NC(=O)c2ccc(NC(=O)CCS(=O)(=O)c3cccs3)cc2)c1	-	-	-	-	-
CCOC(=O)c1nn(-c2ccc(F)cc2)cc1O	-	-	-	-	-
CN(N)c1ccc2c(C(F)(F)F)cc(C(F)(F)F)nc2n1	-	-	-	-	-
COCC(=O)N(C)C[C@@H]1Oc2cc(-c3ccncc3)ccc2S(=O)(=O)N([C@@H](C)CO)C[C@H]1C	.	-	.	-	.
Cc1ccc(-c2ccc(=O)n(Cc3cc(C)ccc3C)n2)cc1	-	-	-	-	-
C[C@@H]1CN([C@H](C)CO)C(=O)Cc2cc(NC(=O)C3CCCCC3)ccc2O[C@H]1CN(C)Cc1ccc(C(=O)Nc2ccccc2N)cc1	.	-	.	-	.
COc1ccc(S(=O)(=O)NCCSCc2ccco2)cc1	-	-	72	.	.
O=C(Nc1cc(F)ccc1F)N1CC(=O)N2[C@@H](CO)[C@H](c3ccc(C#CC4CCCC4)cc3)[C@@H]2C1	.	-	.	.	.
O=C(Nc1ccc(N2CCN(C(=O)c3ccccc3)CC2)c(Cl)c1)c1ccc(Br)o1	-	88.9	-	-	-
CCCNC(=O)Nc1ccc2c(c1)C(=O)N(C)[C@@H]1CC[C@@H](CC(=O)OC)O[C@H]1CO2	.	-	.	-	.
c1ccc(-c2cc3n(c2)CCc2ccccc2-3)cc1	-	66	83	.	-
CCCOc1ccc(N)cc1N	54	.	-	.	-
C=CCOC(=O)C1=C(C)N=c2s/c(=C3\C(=O)N(CC(=O)O)c4ccccc43)c(=O)n2C1c1ccc(OC)cc1 (stereo not drawn)	-	-	59	-	-
CC(C)(C)C(=O)N1CCc2cc(-c3csc(N)n3)ccc21	-	.	67.2	.	-
SMILES	LMP1 NFkB inh	LGR2 inh	TWEAK Fn14 block	EWS-Fli block	TROY NFkB inh
COc1cccc2sc3ccc(C#CC4(N)CCCCC4)cc3c(=O)c12	-	.	-	-	-
N=C1SCC(=O)N1c1ncc(Cc2ccc(F)cc2)s1	-	-	102.8	-	-
CC(=O)Nc1ccc(NC(=O)c2cccc(-c3cc4ccccc4oc3=O)c2)cc1	-	-	-	-	-
CC1CCc2c(sc3nc(SCC(=O)O)n(-c4ccccc4)c(=O)c23)C1 (stereo not drawn)	-	-	88.7	-	-
COc1ccc(S(=O)(=O)N2CCN(CC(=O)Nc3cc(OC)cc(OC)c3)CC2)cc1	79	-	-	.	-
C[C@H](CO)N1C[C@H](C)[C@H](CN(C)CC2CC2)OCCCC[C@H](C)Oc2ccc(NC(=O)Nc3cccc4ccccc34)cc2C1=O	.	-	.	-	.
CCNC(=O)C[C@@H]1CC[C@H]2[C@H](COc3ccc(NC(=O)c4ccc(C(F)(F)F)cc4)cc3C(=O)N2C)O1	.	-	.	-	.
Cc1ccc(S(=O)(=O)N2[C@@H](c3ccc(C(C)(C)C)cc3)C(C(=O)O)=CC[C@H]2c2cccc(Cl)c2)cc1	-	-	50.3	-	80.7
Cn1cnc(S(=O)(=O)N2C[C@H](O)COC[C@H]3O[C@H](CC(=O)NC4CCC4)CC[C@@H]32)c1	.	-	.	.	.
CCCC(=O)Nc1ccc2c(c1)C(=O)N(C)[C@@H]1CC[C@@H](CC(=O)N3CCc4ccccc4C3)O[C@@H]1CO2	.	-	.	-	.
COc1ccc(-c2csc(NC(=O)CSc3nc(C)cs3)n2)cc1	-	.	-	.	-

Screening results as filed in PubChem BioAssay.
